The whole screen tested about 53,000 sequences, of which about 3,700 (7%) were called active.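 The calls were made as follows: active = gene knockdowns whose robust z-score for IL-1 alpha signal is at least 2 or at most -2, so actives lie on both sides; inactive = the rest.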 The entries come from a sample that favours actives as a whole.

This assay can be described thus: Components of the Cytosolic LPS Sensing Pathway: Gene Identification via Genome-wide siRNA Screen.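 Also: robust z of the log signal after scaling to non-targeting control siRNA wells of the plate.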 Conditions: RAW264.7 macrophages, IL-1a HTRF, actives lie on both sides, screened at 100 nM (by protocol), cells primed 5 h with Pam3CSK4 first. Put shortly: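 Knockdown: 100 nM siRNA, 48h, RAW264.7. Stimulation: Pam3CSK4 5 h, then LipidA via TransIT-TKO 24 h. Output: supernatant IL-1a HTRF, negative-control-normalized, log robust z-score; viability by CellTiter-Glo.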
Regarding GCUGUGGUACAACCACAUUTT against Lrrc8a, the z-score was -0.244 (inactive).

Turning to GGCUCUUUGUUCAGUUUUUTT against Fxyd3, the z-score was 2.52 (active).

GGUUCAGAUCCCUAAAAUATT against Ago4: the z-score was -0.557 (inactive).

On to GGUAGCUCUGAGACAAUUCTT against Pkhd1l1, for which the z-score is 0.857 (inactive).

Consider GCUGAAAAUAUACCAUUCATT against Colec10, for which the z-score is -0.798 (inactive).

GGCGAACACUGUCAUGAAUTT against Spin4: the z-score is 3.37 (active).

Consider CCACUGUGUGACAUUAAAGTT against Metap2, for which the z-score was -0.799 (inactive).

As for GGGUUAAAGCGGUUUACUUTT against Kcng3, the z-score is 2.72 (active).

In the case of GGUCAGAAGGUGUGUUAUATT against Rad52, the z-score is 0.338 (inactive).

For CUAUGACACUUGGUUCCAUTT against Nxpe5, the z-score is 1.69 (inactive).

With GGAGUUGUAGUGAGGGUCATT against Fcgbp, the z-score is -0.971 (inactive).

As for GAUAAUUUGCACAUCCUCUTT against Nrn1l, the z-score was -0.999 (inactive).

Consider GGAUUAUGAUCCAGAAUUCTT against Omd, for which the z-score is 2.96 (active).

For GGGACUGGCAGAUCUUAUCTT against Gtpbp3, the z-score was 0.817 (inactive).

Take AGAAAUGCCUCUUCAGUGATT against Olfr884: the z-score is 1.59 (inactive).

For the sequence GGACAGGAUCAGAGAAAGATT against Zbtb7c, the z-score was -2.15 (active).

With GGAGUUGAUAAUAUGGUGGTT against Uck1, the z-score is 0.712 (inactive).

With GGGAACUUUUUUGAUGGGCTT against Psmb2, the z-score was -1.13 (inactive).

Consider CCAAAUCCGGGAAAAAGAGTT against Armcx5, for which the z-score was -0.459 (inactive).

For the sequence “CCUUGUUCCCGAAAUACCGTT against Krr1”, the z-score was -0.471 (inactive).

Take GGAAGAUGCCUACUUCAGATT against 4632433K11Rik: the z-score is 2.5 (active).

For CGGUCUGCUCUACAUUGUCTT against Nek4, the z-score is 1.39 (inactive).

Consider CGAGCAUUCACCGUACGUATT against Id4, for which the z-score was 0.0542 (inactive).

With GCCAUAAGAUGCUACAGUGTT against Tubb6, the z-score was 1.53 (inactive).

As to GGAAUAGUGAAGGUACUUUTT against Cer1, the z-score is 2.4 (active).

As to GGCUUUCUUUUUGAAAGAATT against Arhgap10, the z-score is 0.78 (inactive).

Take GCGAUUUAUUGCCAAGCCCTT against Cers5: the z-score was 0.596 (inactive).

For CCAAAAGAGUUUUACAGGGTT against Lhx9, the z-score is -0.119 (inactive).

For CGUGACAUGCACGACUUCUTT against Tac2, the z-score is 1.49 (inactive).

In the case of GGCACGAUACUUAUUUGAATT against Nudt13, the z-score was -1.43 (inactive).

As for CGUAAGAUCAACGAGAGAUTT against Ncaph2, the z-score is -0.756 (inactive).

Consider GGCACAUCUCCCUAACACUTT against Mvb12b, for which the z-score is -2.02 (active).

As for GGUAAAAUACUACCUGAGATT against Abca15, the z-score is -0.0103 (inactive).

On to GGGUUCGAGGAAAAGGAAGTT against Acsf3, for which the z-score is 0.65 (inactive).

In the case of GCCCACGUAUUUGUCUGCUTT against Sprn, the z-score is -2.58 (active).

On to GGCCGUGUGCAUCUUUGUGTT against Gpr20, for which the z-score is 1.43 (inactive).

For the sequence GGGAAUCACCCUGAGAAAGTT against Ccndbp1, the z-score is -0.269 (inactive).

Turning to GGUAUUUUGACCGAAUCAATT against Add3, the z-score was -0.294 (inactive).

For GGACCUUUAGCUGGUUUAGTT against Sowaha, the z-score is 0.559 (inactive).

As to GGUCAUGCAGGUUUUGAAUTT against Snd1, the z-score is 1.9 (inactive).

In the case of GGGUGUUCCAGAAGUAUCUTT against Lars2, the z-score is -1.76 (inactive).

Consider GGCAGGCAACCAAUCAAAUTT against Npepps, for which the z-score was 1.29 (inactive).

Take “GGAUCUGACAAGGUACAAGTT against Acsm5”: the z-score was 0.145 (inactive).

GGGACACGAUGAGGAGUCATT against Cfap410: the z-score was -2.21 (active).

For the sequence GCCAUAGGCUCAUCUUUACTT against Ankib1, the z-score was -1.61 (inactive).

For GGUUUUAGAAUUCUGGACGTT against Plppr2, the z-score was 0.243 (inactive).

In the case of GGGACUCUUCUACGAGUUUTT against Lims2, the z-score was 0.836 (inactive).

As to GCCUCAACAUGAUCCCGAGTT against Ccdc172, the z-score is -3.34 (active).

Regarding GCCAUUAACUAUGGGACCUTT against Lck, the z-score was -0.0729 (inactive).

Take GGAAGACAUCAAGAUGUAATT against Rp1l1: the z-score is -1.28 (inactive).

Consider GGAAUUUGGUGCAGUGUCCTT against Utp15, for which the z-score was -1.39 (inactive).

Turning to GCCUUGCCCUGACUAUGUUTT against Paqr3, the z-score is 0.0997 (inactive).

For GCGUGUUGAAUUGAGGAAGTT against Galnt11, the z-score was 4.15 (active).

On to GGUCUCGAAUGUAUGGUGCTT against Bicc1, for which the z-score was 1.14 (inactive).

Consider GGAAGUUAGUUUCGUUUUATT against Rprd1b, for which the z-score is 2.03 (active).

In the case of GGUUAAAAUGCCAUAACAATT against Ksr1, the z-score is -1.26 (inactive).

Turning to GGCUGCCUUGCUGAUUUGATT against Boc, the z-score was 0.762 (inactive).

As to GGGAAAAGAUCGACAAAGATT against Plk2, the z-score is -0.217 (inactive).

Consider GCUGAAGAGGCGCAUACAUTT against 2610318N02Rik, for which the z-score is 3.07 (active).

Consider GCCAUUAUAUAGUCCUACCTT against Klf1, for which the z-score is 0.719 (inactive).

On to GGUGGCAGACAUUUCAACATT against Ifi27, for which the z-score is 1.54 (inactive).

On to GGAAACACCAGAGAAGUCCTT against Etf1, for which the z-score was -0.56 (inactive).

Regarding GGAAAAGGAAACCCAGAGCTT against Tdg, the z-score was -2.4 (active).

As for GCAAAACCCAACAACUCUGTT against Lig3, the z-score was 1.05 (inactive).

Consider CGUUCAGUGUCUGCAGGUUTT against Mrps12, for which the z-score is -0.0575 (inactive).

GGUUCAAUGCUCCCUUCGATT against Ghrl: the z-score was 0.712 (inactive).

Regarding GCUGUCAGACUAAAGAUAUTT against Mmd, the z-score was -0.733 (inactive).

GGGACCACCUUGAACACUATT against Slc52a3: the z-score is 1.81 (inactive).

On to GGGAAGAUGUGGAUGUCAUTT against Oprk1, for which the z-score is -1.05 (inactive).

As for GGACCAAGUAUCAUGAUGUTT against Zfp369, the z-score is 0.222 (inactive).

GGUUGUCUGGAAUUUCCAUTT against Immp2l: the z-score was 3.81 (active).

On to GGAAAUGUUCUUCAUGUCATT against 1110038F14Rik, for which the z-score was -1.95 (inactive).

Take GGUGCUUGGGAAUUUUGAUTT against Gpsm2: the z-score was 2.31 (active).

For GGAGAAAAAGAUCUCAGCUTT against D830039M14Rik, the z-score was -0.021 (inactive).

In the case of CCAAGCCUAAUAAAAUUCCTT against Lsr, the z-score is 0.867 (inactive).

In the case of GGACUUUAAUCACAGACAATT against Fem1b, the z-score was -1.73 (inactive).

On to CGAAUACUACGCCAAGAUUTT against Abca2, for which the z-score is -0.867 (inactive).

Take GGAAAGACAAAGAACUCUATT against Ssu72: the z-score was -0.535 (inactive).

For the sequence GGACUACUUUAAGGAUUGGTT against Tfip11, the z-score is -2.97 (active).

As to CCCAAACUGAAUUAAGCAGTT against Spata7, the z-score was -0.515 (inactive).

For “GGAUCUUAUUAUUUGAUCCTT against Mettl15”, the z-score was -0.671 (inactive).

For GGGAGAGUCAAAAAAAGAUTT against Khdrbs1, the z-score was -0.536 (inactive).

Regarding GGCCGCCCUAAAAAGAAGCTT against Olfr95, the z-score was 1.29 (inactive).

In the case of GGAAGAUCCUCGAUAGUCATT against Rgs7, the z-score is 1.2 (inactive).

Regarding GGUUAUUUGGAAGUGCUACTT against Esx1, the z-score was 2.81 (active).

In the case of CCAUUAUGGACAAUAAGAGTT against Rnf8, the z-score was 0.396 (inactive).

GCAGGUGAAAAGCAAUCCUTT against Prss27: the z-score is 1.03 (inactive).

As to GGGUGGCUAUGGACAAAAATT against Arl5c, the z-score is 0.887 (inactive).

As for GGCCACUUCGUGUUCUUUUTT against Hoxa10, the z-score is 2.08 (active).

Turning to GGUUUUAUCAGAAUGUCAGTT against Atpaf2, the z-score is 0.464 (inactive).

Turning to CCCGAACCUUAGUAAAUGUTT against Psmd8, the z-score was 0.308 (inactive).

Consider CCUCAUGGUGAUGAUAUCCTT against Taar6, for which the z-score is -1.35 (inactive).

For the sequence GAAAUGCAAGACUCUGCACTT against 1700020L24Rik, the z-score is -2.66 (active).

As to GCAGGUUAUGGUCAUAUUUTT against Zfp646, the z-score was 0.583 (inactive).

For the sequence GGAUACAAUCAUCGCCAUCTT against Olfr101, the z-score is 1.3 (inactive).

Consider GCUCUAUGGAGACCUAAAGTT against Sdha, for which the z-score was -0.378 (inactive).

Turning to GCUCAUGAUCAUAUCAUGATT against 1810055G02Rik, the z-score is 0.647 (inactive).

As to GGAUGUGUUACUUACCAAATT against Map4, the z-score was 0.607 (inactive).

In the case of GGGAAGCAUGCAGAACAGCTT against Parg, the z-score was -1.42 (inactive).

For the sequence GGGAGAAGAAUUUGAACAGTT against Ak1, the z-score was 0.557 (inactive).

Consider GGCCAGUUUAAACCAGUCUTT against Frmd6, for which the z-score was 0.583 (inactive).

For GCUAAGUUAAGCUUAAUACTT against Rbl1, the z-score is 3.33 (active).

GGACUCUCAAUGAUGAAUATT against Map7d3: the z-score was 1.85 (inactive).

As for GGCAUGUCUUAAUUUCAUUTT against Shisa2, the z-score is 0.333 (inactive).

In the case of CCAGACAUCGUGCUUUACATT against Chrna3, the z-score is 1.42 (inactive).

With GUUGGUUUGUUGACCUCUUTT against Arap2, the z-score was 0.1 (inactive).

Regarding “GCAGUUCACGCAGUGGAAGTT against Fam25c”, the z-score was 1.3 (inactive).
